The text below walks through data of PubChem BioAssay (Tox21).

SMILES strings stand for the structures. Several values for one entry are separate records, joined by “and”; a condition that tells them apart may be missing. Equal values may be shown once. Records with an inconclusive call do not appear. Entries that show only a call come without a potency. Values without a mark were called inactive. Activity calls are given as the source filed them. Calls follow the shape of the full dose curve.
Potency is read from the fitted curve at half-maximal effect.

This experiment in a line: p53 small molecule agonists, cell-based qHTS assay: qHTS cell viability counter screen (AID 1963581). Also: nearly all actives have a fitted effect of over 45% in size. The following applies: p53RE-bla HCT-116 viability, ATP luminescence, 16 h; series mostly up to 66 µM; activity change, negative = cytotoxicity: at the top concentration. An excerpt:
National Center for Advancing Translational Sciences [NCATS]
Division of Preclinical Innovation [DPI]
U.S. Environmental Protection Agency [EPA]
National Institutes of Environmental Health Sciences [NIEHS]
National Toxicology Program [NTP]
U.S. Food and Drug Administration [FDA]
p53, a tumor suppressor protein, is activated following cellular insult, including DNA damage and other cellular stresses. The activation of p53 regulates cell fate by inducing DNA repair, cell cycle arrest, apoptosis, or cellular senescence. The activation of p53, therefore, is a good indicator of DNA damage and other cellular stresses. The CellSensor p53RE-bla HCT-116 cell line (Invitrogen) contains a stably integrated beta-lactamase reporter gene under control of the p53 response elements. The activation of the reporter gene under culture conditions can be detected by fluorescence intensity. This cell line was used to screen the Tox21 compound library in a 1536-well plate format and to identify agonists that activate the p53 signaling pathway. The cytotoxicity of the Tox21 compound library against the p53 RE-bla HCT-116 cell line was tested in parallel by measuring the intra cellular ATP content in the same wells.
Tox21 Assay Protocol Summary:
The p53RE-bla cells were dispensed at 4,000 cells/5 ul/well in 1536-well black wall/clear bottom plates using a Multidrop dispenser. After the assay plates were incubated at a 37 C/5% CO2 incubator for 5 hours, 23 nL of compounds dissolved in DMSO, positive controls or DMSO only was transferred to the assay plate by a pin tool. The plates were incubated at 37 C for 16 hours. After 1 uL of LiveBLAzerTM B/G FRET substrate was added using a Flying Reagent Dispenser, the plates were incubated at room temperature for 2 hours, and fluorescence intensity was measured by an Envision plate reader. For cell viability readout that measures cytotoxicity, 4 ul/well of CellTiter-Glo reagent was added into the assay plates using a Flying Reagent Dispenser. After 30 min incubation at room temperature, the luminescence intensity in the plates was measured using a ViewLux plate reader.
(In qHTS, concentration-response curves come from the screen itself.)
Regarding `O=C(O)CC[N+](=O)[O-]`, the Potency result is “inactive”.

On to `CCCCCCCCCCCC(=O)O`, for which the Potency entry was “inactive”. On to `CN(C)CCO`, for which the “activity change, negative = cytotoxicity” value was -9.77%.

Take `CCCCN(CCCC)SN(C)C(=O)Oc1cccc2c1OC(C)(C)C2`: the Potency entry was “inactive”. Turning to `O=C(O)c1cc(Cl)ccc1Cl`, the “activity change, negative = cytotoxicity” value is -2.13%. Same read-out and setting: the value for `CC1CC(CC2CCC(N)C(C)C2)CCC1N` (stereo not given) was -1.28%. Regarding `CNC(=O)Oc1ccccc1OC(C)C`, the Potency entry was “inactive”. Consider `CCOc1nc(F)cc2nc(S(=O)(=O)Nc3c(Cl)cccc3Cl)nn12`, for which the “activity change, negative = cytotoxicity” value is -0.469%.

With `Cc1cc(Cl)ccc1N`, the Potency entry is “inactive”. Consider `CN1CC[C@]23c4c5ccc(O)c4O[C@H]2[C@@H](O)CC[C@H]3[C@H]1C5`, for which the “activity change, negative = cytotoxicity” value was -4.94%.

For the compound `CC(C)(OOC(C)(C)c1ccccc1)c1ccccc1`, the Potency entry was “inactive”. Consider `Cc1ccc(Cl)c(O)c1`, for which the “activity change, negative = cytotoxicity” value is -17.9% [at 30.3 µM].

For the compound `c1ccc2c(c1)CCCC2`, the Potency result was “inactive”. For the compound `Cc1ccc(N)cc1`, the Potency result was “inactive”. In the case of `C[Si](Cn1cncn1)(c1ccc(F)cc1)c1ccc(F)cc1`, the Potency entry was “inactive”.

As for `Nc1ccccc1`, the Potency entry is “inactive”.

As to `CCCCN(CCCC)N=O`, the Potency entry is “inactive”.

For the compound `CC(C)C1(C)N=C(c2ncccc2C(=O)O)NC1=O` (stereo not given), the “activity change, negative = cytotoxicity” value was 4.65%. Turning to `CC(C)(c1ccccc1)c1ccc(O)c(C(C)(C)c2ccccc2)c1`, the Potency was 14.3 µM (active) and 45.8 µM (active). Regarding `CNC(=O)Oc1c(C(C)(C)C)cc(C)cc1C(C)(C)C`, the “activity change, negative = cytotoxicity” value was 3.68%. Regarding `NNC(=S)NN`, the Potency result was “inactive”. With `O=C(O)CF`, the Potency entry is “inactive”. Turning to `CCC(Br)(CC)C(=O)NC(N)=O`, the “activity change, negative = cytotoxicity” value is 1.53%. On the same count and under the same terms, the value for `CC(C)OS(C)(=O)=O` was -1.12%.

For `O=C(O)c1ccccn1`, the “activity change, negative = cytotoxicity” value was -11.7% [at 30.3 µM]. Turning to `O=C(CCl)c1ccccc1`, the Potency entry was “inactive”. As for `CC(=O)C=C(C)C`, the “activity change, negative = cytotoxicity” value was -8.73%. Same read-out and setting: the value for `ClC1(Cl)C2(Cl)C3(Cl)C4(Cl)C(Cl)(Cl)C5(Cl)C3(Cl)C1(Cl)C5(Cl)C24Cl` (stereo not given) was 0.361%. `COC(=O)NS(=O)(=O)c1ccc(N)cc1`: the Potency result was “inactive”.

Consider `CC(NC(C)(C)C)C(=O)c1cccc(Cl)c1` (stereo not given), for which the “activity change, negative = cytotoxicity” value was 15.3% [at 30.3 µM]. For `Clc1ccc(C(Cl)(Cl)Cl)cc1`, the Potency entry was “inactive”.

For `C[C@]12CC[C@H]3[C@@H](CCC4=CC(=O)CC[C@@H]43)[C@@H]1CC[C@@H]2O`, the Potency entry is “inactive”. With `NCC(O)c1ccc(O)cc1` (stereo not given), the Potency result was “inactive”. On the same count and under the same terms, the value for `Oc1c(Cl)c(Cl)c(Cl)c(Cl)c1Cl` was “inactive”. Consider `C=CC(C)=O`, for which the “activity change, negative = cytotoxicity” value is -6.31%. Take `c1ccc(N=NNc2ccccc2)cc1`: the Potency entry was “inactive”.

Consider `Cc1ccc(-c2nc3ccc(C)cn3c2CC(=O)N(C)C)cc1`, for which the “activity change, negative = cytotoxicity” value is -4.83% [at 30.3 µM].

With `O=C(O)c1ccc(=O)[nH]c1`, the “activity change, negative = cytotoxicity” value was -7.41% [at 30.3 µM]. Still for that read-out and setting: under `CC(COc1ccc(Oc2ccccc2)cc1)Oc1ccccn1` (stereo not given) stands -5.95%. Consider `Cc1ccc(N)cc1Cl`, for which the “activity change, negative = cytotoxicity” value is 13.1%.
